PubChem BioAssay
For some of these results: Potency and affinity values are given separately. Active and inactive are the calls of the source. Unless noted, how the calls were made is not given here.

Key:
[1] = antimalarial activity against Dd2 strain (AID 2302;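 active means growth inhibition above 50% at the single 2 µM test dose, taken to imply half-maximal potency below 2 µM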;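 further: 0% = DMSO untreated growth and 100% = chloroquine plus artemisinin killed control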); details: P. falciparum Dd2 in RBCs, LDH growth readout, 72 h; at 2 µM; hits give high values
[2] = HepG2 cytotoxicity, primary screen, cytotoxicity control for P. falciparum antimalarial project, cell-based, ATP luminescence (AID 2303;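 active means inhibition above 50%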;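 further: 0% = DMSO wells and 100% = digitonin-killed cells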); details: HepG2 viability, 24-48 h, at 10 µM, hits give high values
[3] = molecular target: L-lactate dehydrogenase (Plasmodium falciparum (isolate CDC / Honduras)) (UniProt Q27743); test: PfLDH activity inhibition – cell lysate, 3D7 strain, counter-screen for P. falciparum growth inhibition project (AID 2304);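 further: 0% = vehicle and 100% = reference inhibitor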; details: P. falciparum 3D7 crude extract, LDH APAD/NBT absorbance; at 2 µM; hits give high values
Chain of L-lactate dehydrogenase (Plasmodium falciparum (isolate CDC / Honduras)) (Q27743 whole entry, looked up): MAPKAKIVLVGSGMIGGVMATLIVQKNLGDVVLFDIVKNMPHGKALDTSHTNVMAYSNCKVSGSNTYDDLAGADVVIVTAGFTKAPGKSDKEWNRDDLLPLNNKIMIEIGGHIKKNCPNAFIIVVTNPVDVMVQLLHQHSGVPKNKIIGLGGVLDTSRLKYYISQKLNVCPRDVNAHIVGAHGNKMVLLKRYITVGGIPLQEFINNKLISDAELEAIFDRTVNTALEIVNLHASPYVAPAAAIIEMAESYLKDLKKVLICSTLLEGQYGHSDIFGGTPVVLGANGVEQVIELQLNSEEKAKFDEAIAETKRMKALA

[4] = inhibition of 3D7 malaria parasite growth – strain 3D7 (AID 2306);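 further: 0% = DMSO wells and 100% = chloroquine plus artemisinin control wells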; details: P. falciparum 3D7 erythrocytic growth, LDH absorbance, 72 h; at 2 µM; hits give high values
[5] = molecular target: Calcium-dependent protein kinase 1 (Plasmodium falciparum (isolate 3D7)) (UniProt P62344); test: PfCDPK1 kinase inhibitors, biochemical, TCAMS library (AID 1159585; cut-off not given, nearly all actives have IC50 up to about 0.98 µM;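 further: inhibitors leave more ATP so luminescence rises with inhibition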); details: recombinant PfCDPK1, Kinase-Glo ATP depletion luminescence
Chain of Calcium-dependent protein kinase 1 (Plasmodium falciparum (isolate 3D7)) (P62344 whole entry, looked up): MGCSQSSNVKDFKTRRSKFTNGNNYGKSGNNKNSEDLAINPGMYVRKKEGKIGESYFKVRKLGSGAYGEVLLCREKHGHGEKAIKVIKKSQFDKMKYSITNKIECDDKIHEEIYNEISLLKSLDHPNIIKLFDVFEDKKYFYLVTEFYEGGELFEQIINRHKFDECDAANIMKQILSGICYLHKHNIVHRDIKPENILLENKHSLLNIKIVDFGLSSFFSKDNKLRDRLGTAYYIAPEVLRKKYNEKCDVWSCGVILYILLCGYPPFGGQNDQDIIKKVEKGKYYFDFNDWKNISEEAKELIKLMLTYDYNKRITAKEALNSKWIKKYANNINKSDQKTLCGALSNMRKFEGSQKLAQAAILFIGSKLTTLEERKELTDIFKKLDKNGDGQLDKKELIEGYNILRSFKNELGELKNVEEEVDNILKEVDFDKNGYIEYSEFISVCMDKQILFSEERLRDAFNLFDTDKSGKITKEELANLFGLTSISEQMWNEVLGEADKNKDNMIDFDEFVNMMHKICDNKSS

[6] = molecular target: Plasmodium falciparum protein kinase 6 (PK6, PF3D7_1337100) (UniProt Q8IDW1); test: PfPK6 kinase inhibitors, biochemical, TCAMS library (AID 1159586); details: recombinant PfPK6, Kinase-Glo ATP depletion luminescence
Chain of Plasmodium falciparum protein kinase 6 (PK6, PF3D7_1337100) (Q8IDW1 1-305): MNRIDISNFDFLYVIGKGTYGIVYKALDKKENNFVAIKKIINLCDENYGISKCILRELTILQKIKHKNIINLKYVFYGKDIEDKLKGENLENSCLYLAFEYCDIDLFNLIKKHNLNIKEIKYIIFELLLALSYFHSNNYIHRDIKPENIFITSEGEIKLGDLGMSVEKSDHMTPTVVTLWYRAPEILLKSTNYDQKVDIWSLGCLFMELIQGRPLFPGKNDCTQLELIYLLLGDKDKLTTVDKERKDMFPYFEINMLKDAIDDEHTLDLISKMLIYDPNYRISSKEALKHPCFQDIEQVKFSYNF

[7] = molecular target: Protein kinase 7 (PK7), Plasmodium falciparum 3D7 (PF3D7_0213400) (UniProt Q7YTF7); test: inhibition of Plasmodium PK7 catalytic activity – biochemical, TCAMS antimalarial set, Kinase-Glo luminescence (AID 1159587); details: recombinant PfPK7, Kinase-Glo ATP depletion luminescence
Chain of Protein kinase 7 (PK7), Plasmodium falciparum 3D7 (PF3D7_0213400) (Q7YTF7 1-343): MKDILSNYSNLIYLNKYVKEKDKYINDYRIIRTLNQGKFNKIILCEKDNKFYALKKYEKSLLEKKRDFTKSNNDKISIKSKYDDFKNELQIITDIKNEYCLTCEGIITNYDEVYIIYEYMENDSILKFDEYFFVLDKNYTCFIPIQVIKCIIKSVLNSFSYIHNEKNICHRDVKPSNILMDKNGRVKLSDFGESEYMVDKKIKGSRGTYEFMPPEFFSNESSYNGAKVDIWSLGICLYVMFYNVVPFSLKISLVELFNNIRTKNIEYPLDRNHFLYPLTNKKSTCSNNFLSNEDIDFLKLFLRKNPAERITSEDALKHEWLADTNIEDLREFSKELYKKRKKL

[8] = molecular target: Calcium-dependent protein kinase 4 (Plasmodium falciparum (isolate 3D7)) (UniProt Q8IBS5); test: PfCDPK4 kinase inhibitors, biochemical, TCAMS library (AID 1159588; cut-off not given, nearly all actives have IC50 up to about 0.91 µM); details: recombinant PfCDPK4, Kinase-Glo ATP depletion luminescence
Chain of Calcium-dependent protein kinase 4 (Plasmodium falciparum (isolate 3D7)) (Q8IBS5 whole entry, looked up): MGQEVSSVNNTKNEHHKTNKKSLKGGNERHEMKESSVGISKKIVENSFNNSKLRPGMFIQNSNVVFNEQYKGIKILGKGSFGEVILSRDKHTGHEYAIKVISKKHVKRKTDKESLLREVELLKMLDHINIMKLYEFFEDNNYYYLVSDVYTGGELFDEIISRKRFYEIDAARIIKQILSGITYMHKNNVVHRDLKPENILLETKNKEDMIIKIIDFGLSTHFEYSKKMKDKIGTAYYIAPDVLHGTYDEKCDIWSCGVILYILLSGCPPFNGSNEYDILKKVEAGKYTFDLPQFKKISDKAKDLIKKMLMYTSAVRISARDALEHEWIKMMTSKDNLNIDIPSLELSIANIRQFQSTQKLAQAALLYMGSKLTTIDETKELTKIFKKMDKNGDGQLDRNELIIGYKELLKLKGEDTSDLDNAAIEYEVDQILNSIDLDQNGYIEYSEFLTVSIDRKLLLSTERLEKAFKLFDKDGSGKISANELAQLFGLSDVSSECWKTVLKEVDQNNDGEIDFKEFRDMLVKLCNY

Cc1cc(N2Cc3ccccc3C2)nc(Nc2ccc(S(=O)(=O)N3CCOCC3)cc2)n1
inactive: inhibition [2] 13% | inhibition [3] 0% | outcome [5] | outcome [6] | outcome [7] | outcome [8]
active: growth inhibition [1] 85% | growth inhibition [4] 101%

COc1cccc(C(=O)Nc2ccc(S(=O)(=O)c3cc4c(cc3OC)CCN(C)CC4)cc2)c1
active: growth inhibition [4] 86%
inactive: growth inhibition [1] 3% | inhibition [2] -11% | inhibition [3] -1% | outcome [5] | outcome [6] | outcome [7] | outcome [8]

COc1ccc(C=NNc2cc(C)nc3ccccc23)cc1OC
active: growth inhibition [4] 91%
inactive: growth inhibition [1] 8% | inhibition [2] 19% | inhibition [3] -1% | outcome [5] | outcome [6] | outcome [7] | outcome [8]

Cn1c(NC(=O)C2CCCN(C(=O)c3ccc(O)c(-c4ccc(Cl)c(Cl)c4)c3)C2)nc2ccccc21 (stereo not drawn)
active: growth inhibition [1] 99% | growth inhibition [4] 98%
inactive: inhibition [2] 0% | inhibition [3] -3% | outcome [5] | outcome [6] | outcome [7] | outcome [8]

Cc1cc(N(C)CCCN(C)C)nc(Nc2ccc(Br)cc2)n1
inactive: inhibition [2] 4% | inhibition [3] 1% | outcome [5] | outcome [6] | outcome [7] | outcome [8]
active: growth inhibition [1] 84% | growth inhibition [4] 100%

C=CCc1cc(Br)ccc1OCCCOc1c(N)nc(N)nc1N
inactive: growth inhibition [1] 0% | inhibition [2] 47% | inhibition [3] 4% | outcome [5] | outcome [6] | outcome [7] | outcome [8]
active: growth inhibition [4] 92%

Cc1cc(Nc2cccc(C(F)(F)F)c2)nc(N)n1
active: growth inhibition [4] 98%
inactive: growth inhibition [1] 24% | inhibition [2] 5% | inhibition [3] 1% | outcome [5] | outcome [6] | outcome [7] | outcome [8]

Fc1ccc2c(NN=Cc3ccccc3F)ccnc2c1
inactive: inhibition [2] 10% | inhibition [3] -1% | outcome [5] | outcome [6] | outcome [7] | outcome [8]
active: growth inhibition [1] 99% | growth inhibition [4] 101%

CC(=O)Nc1ncc(C(=O)Nc2cccc(-c3ccc(-c4nc5ccc(C(F)(F)F)cc5[nH]4)s3)c2)s1
active: growth inhibition [1] 99% | inhibition [2] 90% | growth inhibition [4] 101%
inactive: inhibition [3] 5% | outcome [5] | outcome [6] | outcome [7] | outcome [8]

O=C1OC2(CN1CC1CCN(Cc3ccc(O)c(Cl)c3)CC1)c1ccccc1-c1ccccc12
inactive: inhibition [2] 32% | inhibition [3] 0% | outcome [5] | outcome [6] | outcome [7] | outcome [8]
active: growth inhibition [1] 96% | growth inhibition [4] 97%

COCCNC(=O)c1ccc(OC2CCN(Cc3ccc(F)c(F)c3)CC2)c(Cl)c1
inactive: inhibition [2] 8% | inhibition [3] -2% | outcome [5] | outcome [6] | outcome [7] | outcome [8]
active: growth inhibition [1] 73% | growth inhibition [4] 88%

CNC(=O)COc1ccc(Nc2nnc(-c3ccc(C)c(S(=O)(=O)NCC4CCCO4)c3)c3ccccc23)cc1 (stereo not drawn)
active: growth inhibition [1] 68% | growth inhibition [4] 90%
inactive: inhibition [2] -8% | inhibition [3] 0% | outcome [5] | outcome [6] | outcome [7] | outcome [8]

Cc1cc(C(F)(F)F)n2nc(C(=O)N(Cc3cncn3Cc3ccccc3F)CC3CC3)cc2n1
inactive: inhibition [2] -5% | inhibition [3] 1% | outcome [5] | outcome [6] | outcome [7] | outcome [8]
active: growth inhibition [1] 100% | growth inhibition [4] 100%

N#CC(c1ccc(Cl)cc1)c1ccc2c(C(F)(F)F)cc(C(F)(F)F)nc2n1 (stereo not drawn)
inactive: inhibition [3] 1% | outcome [5] | outcome [6] | outcome [7] | outcome [8]
active: growth inhibition [1] 54% | inhibition [2] 68% | growth inhibition [4] 97%

NCCCNc1ccc(-c2ccc(NC(=O)Nc3cc(C(F)(F)F)ccc3F)cc2)cn1
inactive: inhibition [2] -3% | inhibition [3] 3% | outcome [5] | outcome [6] | outcome [7] | outcome [8]
active: growth inhibition [1] 66% | growth inhibition [4] 100%

CCCC[C@H](NC(=O)O[C@H](COc1ccc(OCc2ccccc2)cc1)C(C)(C)C)C(=O)C(=O)Nc1ccn[nH]1
inactive: inhibition [2] 21% | inhibition [3] -1% | outcome [5] | outcome [6] | outcome [7] | outcome [8]
active: growth inhibition [1] 71% | growth inhibition [4] 88%

CN(Cc1ccccc1)C1CCN(c2cc(NC(=O)c3cccc(F)c3)ccn2)CC1
active: growth inhibition [4] 93%
inactive: growth inhibition [1] 3% | inhibition [2] 2% | inhibition [3] -2% | outcome [5] | outcome [6] | outcome [7] | outcome [8]

O=C(Nc1ccc(CN2CCN(S(=O)(=O)c3cccc(Cl)c3)CC2)cc1)c1cccs1
active: growth inhibition [4] 84%
inactive: growth inhibition [1] 41% | inhibition [2] 9% | inhibition [3] 0% | outcome [5] | outcome [6] | outcome [7] | outcome [8]

CNCCNc1nccc(N2CCc3ncnc(Nc4ccc(OCc5cccc(F)c5)c(Cl)c4)c3C2)n1
inactive: inhibition [2] 30% | inhibition [3] -4% | outcome [5] | outcome [6] | outcome [7] | outcome [8]
active: growth inhibition [1] 98% | growth inhibition [4] 100%

CC(C)C[C@H](NC(=O)c1cc2ccccc2s1)C(=O)N[C@H]1CCN(Cc2ccc(I)c(OC3CCN(C)C3)c2)C1 (stereo partly drawn)
inactive: inhibition [3] 4% | outcome [5] | outcome [6] | outcome [7] | outcome [8]
active: growth inhibition [1] 95% | inhibition [2] 99% | growth inhibition [4] 100%

COc1ccc(Cl)cc1N1CCN(CCCNC(=O)c2ccc(-c3nc4ccc(C(F)(F)F)cc4[nH]3)c(C)c2)CC1
active: growth inhibition [4] 95%
inactive: growth inhibition [1] 14% | inhibition [2] 6% | inhibition [3] -2% | outcome [5] | outcome [6] | outcome [7] | outcome [8]

CC(C)C1C(O)=C(c2ccc3ccccc3c2)C(=O)N1CC1CCCCC1 (stereo not drawn)
active: growth inhibition [4] 84%
inactive: growth inhibition [1] 43% | inhibition [2] 11% | inhibition [3] -3% | outcome [5] | outcome [6] | outcome [7] | outcome [8]

COc1ccccc1C1CCN(C2CCC(NC(=O)/C=C/c3cccc(Cl)c3)CC2)CC1 (stereo not drawn)
inactive: growth inhibition [1] 20% | inhibition [3] 3% | outcome [5] | outcome [6] | outcome [7] | outcome [8]
active: inhibition [2] 54% | growth inhibition [4] 92%

c1ccc(-n2cncn2)cc1
inactive: inhibition [2] 0% | inhibition [3] 6% | outcome [5] | outcome [6] | outcome [7] | outcome [8]
active: growth inhibition [1] 96% | growth inhibition [4] 93%

CC(=O)N[C@H](C(=O)Nc1cccc(-c2ccc(-c3nc4c(C)cccc4[nH]3)s2)c1)C(C)C
active: growth inhibition [4] 93%
inactive: growth inhibition [1] 29% | inhibition [2] 33% | inhibition [3] 2% | outcome [5] | outcome [6] | outcome [7] | outcome [8]

CN(C)CCN(C)Cc1ccc(-c2ccc(NC(=O)c3cccc(C#N)c3)cc2)cc1
inactive: growth inhibition [1] 49% | inhibition [2] 20% | inhibition [3] 2% | outcome [5] | outcome [6] | outcome [7] | outcome [8]
active: growth inhibition [4] 89%

NC(=O)c1cccc(C(=O)Nc2cccc(-c3cccc(-c4nc5ccccc5[nH]4)c3)c2)c1
inactive: inhibition [2] 32% | inhibition [3] 2% | outcome [5] | outcome [6] | outcome [7] | outcome [8]
active: growth inhibition [1] 78% | growth inhibition [4] 100%

CC1(C)N=C(N)N=C(N)N1OCCc1cccc2ccccc12
active: growth inhibition [1] 97% | inhibition [2] 57% | growth inhibition [4] 95%
inactive: inhibition [3] -2% | outcome [5] | outcome [6] | outcome [7] | outcome [8]

CCOC(=O)N1CCN(CCCNc2c3ccccc3nc3ccccc23)CC1
inactive: growth inhibition [1] 20% | inhibition [2] 5% | inhibition [3] 2% | outcome [5] | outcome [6] | outcome [7] | outcome [8]
active: growth inhibition [4] 90%

COc1ccc(CNC(=O)NC2CCN(c3ccnc(Nc4cc(OC)c(OC)c(OC)c4)n3)C2)cc1 (stereo not drawn)
active: growth inhibition [1] 90% | growth inhibition [4] 91%
inactive: inhibition [2] -2% | inhibition [3] 3% | outcome [5] | outcome [6] | outcome [7] | outcome [8]

CCn1c(C)cc(C=C2SC(=Nc3ccccc3)NC2=O)c1C
active: growth inhibition [1] 87% | growth inhibition [4] 90%
inactive: inhibition [2] 27% | inhibition [3] 3% | outcome [5] | outcome [6] | outcome [7] | outcome [8]

CCCCCCN(CCCCCC)CC(O)c1cc(-c2ccc(Cl)cc2)nc2c(C)cc(C)cc12 (stereo not drawn)
active: growth inhibition [1] 98% | growth inhibition [4] 98%
inactive: inhibition [2] 27% | inhibition [3] -2% | outcome [5] | outcome [6] | outcome [7] | outcome [8]

O=C1OC(c2ccccc2)(c2ccccc2)CN1C1CCN(Cc2ccc(O)c(Cl)c2)C1 (stereo not drawn)
inactive: inhibition [2] 10% | inhibition [3] 3% | outcome [5] | outcome [6] | outcome [7] | outcome [8]
active: growth inhibition [1] 93% | growth inhibition [4] 100%

CC(C)(C)c1cc(C(=O)N2CCN(c3ncnc4ccsc34)CC2)n(Cc2ccccc2)n1
inactive: inhibition [2] 2% | inhibition [3] -8% | outcome [5] | outcome [6] | outcome [7] | outcome [8]
active: growth inhibition [1] 83% | growth inhibition [4] 95%

CCCNCc1ccc(-c2ccc(CN(CCOC)C(=O)c3cnc(C)cn3)cc2)nc1
inactive: growth inhibition [1] 14% | inhibition [2] -3% | inhibition [3] -4% | outcome [5] | outcome [6] | outcome [7] | outcome [8]
active: growth inhibition [4] 81%

Nc1nc(N)c2cc(C(F)(F)F)ccc2n1
inactive: growth inhibition [1] 1% | inhibition [2] 8% | inhibition [3] -3% | outcome [5] | outcome [6] | outcome [7] | outcome [8]
active: growth inhibition [4] 80%

O=C(Nc1ccc(F)c([N+](=O)[O-])c1)Nc1cc(C(F)(F)F)ccc1Cl
active: growth inhibition [1] 86% | growth inhibition [4] 101%
inactive: inhibition [2] 5% | inhibition [3] 0% | outcome [5] | outcome [6] | outcome [7] | outcome [8]

CN1CCN(CCCN(Cc2ccc(-c3cccc(CNC4CCCC4)c3)cc2)C(=O)Nc2ccccc2)CC1
active: growth inhibition [1] 76% | growth inhibition [4] 92%
inactive: inhibition [2] 28% | inhibition [3] -3% | outcome [5] | outcome [6] | outcome [7] | outcome [8]

c1ccc(-c2nc(NC3CCCCC3)cc(C3CC3)n2)nc1
active: growth inhibition [1] 76% | growth inhibition [4] 97%
inactive: inhibition [2] 35% | inhibition [3] 2% | outcome [5] | outcome [6] | outcome [7] | outcome [8]

C=CCOC(=O)N1CCC(CNCc2cccc(-c3ccc(-c4nc5ccccc5[nH]4)s3)c2)C1 (stereo not drawn)
active: growth inhibition [1] 63% | growth inhibition [4] 99%
inactive: inhibition [2] 9% | inhibition [3] 0% | outcome [5] | outcome [6] | outcome [7] | outcome [8]

CS(=O)(=O)Nc1cccc(-c2cnc3[nH]cc(-c4cc(N)cc(C(=O)O)c4)c3c2)c1
active: growth inhibition [1] 96% | growth inhibition [4] 96%
inactive: inhibition [2] 40% | inhibition [3] 0% | outcome [5] | outcome [6] | outcome [7] | outcome [8]
